This is an account of results in PubChem BioAssay.

Test [1] in a line: A549 cell viability effects, profiling panel, calcein-AM fluorescence, 48 h, basal (AID 1162). Conditions: higher = more signal.
Test [2] can be described thus: adipocyte viability effects, profiling panel, cell-based, 3T3-L1 adipocytes, calcein-AM fluorescence, 48 h, basal (AID 1163). To be noted: 3T3-L1 adipocytes viability, higher = more signal.
Test [3] in a line: HepG2 cell viability effects, profiling panel, calcein-AM fluorescence, 48 h, basal (AID 1164). To be noted: higher = more signal.
A short description of test [4]: MM1S cell viability effects, profiling panel, calcein-AM fluorescence, 48 h, basal (AID 1165).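 Also: viability of MM1S multiple myeloma cells under basal unstimulated conditions.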 Conditions: higher = more signal.
The nature of test [5]: basal RPMI8226 viability, no added stimulus, profiling panel, cell-based, calcein-AM fluorescence, 48 h, PK04 Diversity Set (AID 1166).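 Also: cells grown under basal conditions without added stimulus.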 Conditions: RPMI8226 myeloma viability, higher = more signal.
Test [6] is described as follows: basal HepG2 mitochondrial membrane potential changes, profiling panel, cell-based, JC-1 fluorescence, 24 h, 100 nL compound (AID 1167). To be noted: higher = more signal.
A short description of test [7]: basal 3T3-L1 adipocyte mitochondrial potential changes, profiling panel, cell-based, JC-1 fluorescence, 3T3-L1 adipocytes, 24 h, 100 nL compound (AID 1168). To be noted: JC-1 mitochondrial fluorescence, higher = more signal, called active from +8 up or from −8 down.
A short description of test [8]: basal RPMI8226 mitochondrial membrane potential changes, profiling panel, cell-based, JC-1 fluorescence, 24 h, 100 nL compound (AID 1169). Conditions: RPMI8226 myeloma, JC-1 mitochondrial potential fluorescence, higher = more signal.
Test [9] in a line: basal MM1S mitochondrial membrane potential changes, profiling panel, cell-based, JC-1 fluorescence, 24 h, 100 nL compound (AID 1170). To be noted: higher = more signal.
Test [10] is described as follows: A549 lung cancer cell viability effects, profiling panel, resazurin fluorescence, 24 h, PK04 Diversity Set (AID 1171). Conditions: higher = more signal, called active from +8 up or from −8 down.

Active and inactive are the calls of the source.
Also: test concentration not given here.

With `COc1ccc(C(O)C2C=CC3C(=O)N(c4ccccc4)C(=O)C3N2Nc2ccc([N+](=O)[O-])cc2)c2ccccc12` (stereo not given), the z-score in [1] is -0.826; in test [2], -1.07; in test [3], -0.39; in test [4] it was -0.517; in test [5] it was -0.54; in test [6], -2.27. Besides, the z-score in test [7] was -1.08 (inactive); in test [8] it was -0.344; in [9], -1.32; in test [10], 0.604 (inactive).

Consider `Cc1ccc(S[C@]2(C(=O)NC3CC3)CC(=O)N(C(C)C)[C@@H]2c2ccc(CO)cc2I)cc1`, for which the z-score is 1.22 in test [1]; 1.07 in test [2]; -0.722 in test [3]; -2.31 in test [4]; -2.82 in [5]; 2.11 in test [6]. The z-score in test [7] is -0.578 (inactive); in test [8], -0.114; in [9], -2.21; in test [10] it was 0.954 (inactive).

For the compound `C=C(CCCC)C(=O)CC[C@H](OC(=O)c1ccccc1-c1ccccc1C(=O)O)c1ccc(OCCO)cc1`, the z-score is -0.107 in test [1]; 0.251 in test [2]; -0.549 in test [3]; -3.19 in test [4]; -3.37 in test [5]; 0.236 in test [6]. Moreover, the z-score is -0.245 (inactive) in test [7], -0.346 in test [8], 0.258 in test [9] and 0.52 (inactive) in [10].

With `CCOC(=O)C1=CCC(c2cc3ccccc3[nH]2)N(CCN2CC(C(=O)OCC)=CCC2c2cc3ccccc3[nH]2)C1` (stereo not given), the z-score in [1] was -0.638; in test [2], 0.552; in test [3], 0.105; in [4], 0.183; in test [5], -0.54; in test [6] it was -0.4. The z-score in test [7] is -0.73 (inactive); in test [8], -0.111; in test [9], -1.83; in test [10], 0.161 (inactive).

Regarding `C=C(CCCC)C(=O)CC[C@@H](OC(=O)c1ccccc1-c1ccccc1C(=O)O)c1ccccc1OCCO`, the z-score in test [1] is 1.54; in test [2], 2.03; in test [3], -0.29; in [4], -3.39; in test [5], -3.95; in test [6], -0.688. Also, the z-score in [7] was 0.306 (inactive); in test [8] it was -0.67; in [9], -0.203; in test [10] it was 0.573 (inactive).

For the compound `CC(C)NC(=O)[C@@]1(C)c2ccccc2C(=O)N(Cc2ccccc2)[C@H]1c1ccc(CO)cc1`, the z-score is 0.389 in test [1]; 0.714 in [2]; 1.41 in test [3]; 0.579 in test [4]; 0.38 in test [5]; 2.88 in test [6]. Besides, the z-score in [7] is 1.49 (inactive); in test [8], -0.197; in test [9], 1.02; in [10] it was -0.268 (inactive).

As for `CN1C(=O)C2C(C3CC3)C=C3CN(Cc4cccc(Cl)c4)[C@@H]([C@@H](O)Cc4ccccc4)C3C2C1=O` (stereo not given in full), the z-score in test [1] was 1.19; in [2], 0.638; in test [3], 0.506; in [4], -1.81; in [5] it was -2.67; in test [6] it was 1.24. For the same compound, the z-score is -0.424 (inactive) in test [7], -0.426 in test [8], -0.939 in test [9] and 0.43 (inactive) in test [10].

Turning to `COC(=O)[C@H](Cc1ccc(O)cc1)N[C@@H](/C=C/C1CC1)[C@H](O)Cc1ccccc1`, the z-score in test [1] is -0.0547; in test [2] it was -1.21; in [3] it was 0.192; in test [4], -1.69; in test [5], -0.192; in test [6], -1.82. Moreover, the z-score is -0.177 (inactive) in test [7], -0.512 in [8], -1.01 in [9] and 0.0243 (inactive) in [10].

Take `CC(C)(C)OC(=O)CC[C@]1(C(=O)NCC(O)CO)N=C(c2ccc(OCCCO)cc2)O[C@H]1c1ccccc1N=[N+]=[N-]` (stereo not given in full): the z-score in test [1] was 0.0239; in [2], 0.809; in test [3], 0.324; in [4] it was -0.312; in test [5], -0.198; in [6] it was 0.0858. Also, the z-score in test [7] is 2.2 (inactive); in test [8], -0.832; in test [9], -0.591; in test [10] it was 0.35 (inactive).

Turning to `CCCCCCc1nc(-c2ccc(-c3ccc(Cl)c(Cl)c3)o2)cc2c1[Si](C(C)C)(C(C)C)OC2`, the z-score in [1] was -0.567; in test [2], 1.84; in test [3], -0.0442; in test [4], -3; in test [5], -4.4; in [6], -1.24. Also, the z-score in test [7] is 0.771 (inactive); in [8], -0.934; in test [9] it was -1.23; in [10], 1.19 (inactive).

With `COC(=O)[C@]1(Cc2ccccc2)N=C(c2ccc(OCCCO)cc2)O[C@@H]1c1ccccc1CN=[N+]=[N-]`, the z-score in test [1] is -3.63; in [2] it was 0.748; in test [3] it was -5.37; in [4] it was -3.55; in test [5], -3.97; in [6], -2.4. Besides, the z-score is -0.876 (inactive) in [7], -1.12 in test [8], -1.34 in test [9] and -4.59 (inactive) in test [10].

Turning to `CN1C(=O)C2C=CC(C(O)c3ccc(-c4ccccc4)s3)N(NC(=O)OC(C)(C)C)C2C1=O` (stereo not given), the z-score in test [1] is -0.823; in test [2], -1.6; in test [3], -0.68; in [4], 0.244; in [5], -0.906; in test [6], -1.73. For the same compound, the z-score in test [7] was -0.339 (inactive); in [8], -0.0635; in test [9] it was 0.856; in test [10], 0.117 (inactive).

`COc1ccc(C(=O)Nc2cccc(CN3C(=O)[C@@]4(O[C@@H](CC(=O)N5CCC[C@H]5CO)[C@H]([Si](C)(C)c5ccc(OC)cc5)[C@H]4C)c4ccccc43)c2)cc1`: the z-score in test [1] was -0.273; in test [2] it was 0.695; in [3], -0.765; in test [4], -2.74; in [5], -4.26; in test [6], 1.98. The z-score was 0.487 (inactive) in [7], -1.13 in [8], -1.06 in test [9] and -0.35 (inactive) in test [10].

On to `C[C@]1(C(=O)O)c2ccccc2C(=O)N(Cc2cc(F)cc(C(F)(F)F)c2)[C@H]1c1ccc(CO)cc1`, for which the z-score in test [1] is 0.653; in test [2], 0.658; in [3] it was -0.577; in test [4], 0.471; in test [5], 0.792; in [6] it was -0.23. Also, the z-score in [7] was 0.235 (inactive); in [8], 0.383; in test [9], -0.703; in test [10] it was 1.27 (inactive).
